ATXN2 expr inh: reduces ATXN2 reporter expression in HEK-293 cells; 360,000 tested, 0.72% active; HEK-293 ATXN2-luciferase reporter, luminescence, 24 h; Potency, µM (series often up to 57 µM), for inactives: at the highest dose activity change, negative = inhibition, most hits filed as inhibitors; note: % is set by controls: 0 for no effect and ±100 for the full control effect; nearly all actives have a fitted effect of over 55% in size
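qHTS (up to 57 uM final) was run with 24 h compound exposure of reporter cells at 37 °C. Each well was multiplexed: SteadyGlo luminescence measured ATXN2-luciferase expression after a fluorogenic Gly-Phe-AFC viability readout (25 uM final).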
S2 tox: reduces viability in counter-screen for ATXN expression inhibitors; Potency, µM (series often up to 56.7 µM), hits mostly cytotoxic; 400,000 tested, 0.49% active; S2 cells (HEK-293 line with an ATXN2-luciferase reporter) viability, CellTiter-Fluor protease fluorescence, 24 h; note: nearly all actives have a fitted effect of over 40% in size
KB-3-1 tox: KB-3-1 parental cell cytotoxicity | KB-3-1 viability, CellTiter-Glo ATP luminescence, 72 h | Potency, µM (titrated, usually from 46.1 µM), hits mostly cytotoxic | 400,000 tested, 1.4% active; note: % is set by controls: 0 for no effect and ±100 for the full control effect; nearly all actives have a fitted effect of over 60% in size
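Luminescent ATP read-out (CellTiter-Glo) measures survival of drug-naive KB-3-1 cells after 72 h compound exposure at 37 °C. Titration series was screened from lowest to highest concentration, with DMSO vehicle plates as background controls.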
HT1080-NT tox: kills 2HG-producing HT-1080-NT fibrosarcoma cells; HT-1080-NT fibrosarcoma viability, CellTiter-Glo ATP luminescence, 48 h; Potency, µM (series often up to 46.1 µM), for inactives: at the top dose activity, negative = less viability, usual class: cytotoxic; 360,000 tested, 1.6% active; AID 686970;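 note: NT is the 2HG producing partner of a matched IDH1 knockdown line; 0% = DMSO-treated cells and -100% = media-only wells without cells; nearly all actives have a fitted effect of over 55% in size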
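Viability of the 2HG-overproducing fibrosarcoma line after 48 hours of compound exposure at 37 degrees C was determined by luminescence with CellTiter-Glo, and concentration-effect curves were then fitted and categorized.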
HT1080 IDH1KD tx: kills HT-1080 cells with IDH1 knockdown. HT-1080 IDH1 knockdown viability, ATP luminescence, 48 h. 360,000 tested, 2% active. Potency, µM (highest dose often 46.1 µM), for inactives: at the top dose activity, negative = toxicity, usual class: cytotoxic;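 note: 0% = DMSO wells and -100% = cell-free medium wells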
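IDH1KD HT-1080 cells, 750/well, RPMI + 5% FBS; compound pinned after 2 h settling; 48 h, 37 °C; CellTiter-Glo luminescence; % activity normalised to DMSO and no-cell wells; curves fitted, classed by r2 and efficacy.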
KB-V1 cytotox: kills drug-selected multidrug resistant KB-V1 cells; KB-V1 MDR cells viability, CellTiter-Glo, 72 h; Potency, µM (doses to about 46.1 µM), hits mostly cytotoxic; 400,000 tested, 3.4% active; AID 1347076; note: % is set by controls: 0 for no effect and ±100 for the full control effect; nearly all actives have a fitted effect of over 60% in size
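KB-V1, DMEM (no phenol red) + 10% FBS; cpd pin-transferred, titration series; 72 h, 37 degrees C; CellTiter-Glo, luminescence. Data normalized, curve-fit.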
Numbers without * were called inactive. An excerpt weighted towards active compounds, which were near 6.2% of everything screened. Calls come from the whole dose curve; as a rule, active = well fitted curve in the direction sought with a large enough effect; inconclusive = small, poorly fitted or top-dose-only effect, or another doubt; inactive = no such curve, though single readings can be large; an effect the other way counts as inactive or inconclusive. Potency is the fitted concentration of half-maximal effect.

What do the screens show for `NC(=O)C1CCN(c2ncc(-c3ccc4c(c3)OCCO4)s2)CC1`?
KB-3-1 tox: inactive; KB-V1 cytotox: inactive

How did Cc1nn(C)c(C)c1CN(Cc1nc(-c2cc(F)ccc2F)oc1C)C1CC1 do in these assays?
ATXN2 expr inh: -23%; S2 tox: inconclusive; KB-3-1 tox: inactive; HT1080-NT tox: -16%; HT1080 IDH1KD tx: inconclusive; KB-V1 cytotox: 16µM*

How did COc1ccccc1NC(=O)CSc1nc(C)c2c(c1C#N)CCCC2 do in these assays?
ATXN2 expr inh: -13%; S2 tox: inactive; KB-3-1 tox: inactive; HT1080-NT tox: 2%; HT1080 IDH1KD tx: 2%; KB-V1 cytotox: 7.3µM*

Results for COc1cc(Nc2c3c(nc4ccccc24)CCCC3)cc(OC)c1OC ?
ATXN2 expr inh: 35%; S2 tox: inconclusive; KB-3-1 tox: inconclusive; HT1080-NT tox: inconclusive; HT1080 IDH1KD tx: inconclusive; KB-V1 cytotox: inactive

What do the screens show for `COc1ccc(C(=O)C2CCN(S(=O)(=O)c3ccc4c(c3)OCCO4)CC2)cc1`?
ATXN2 expr inh: -24%; S2 tox: inactive; KB-3-1 tox: inconclusive; HT1080-NT tox: -28%; HT1080 IDH1KD tx: inconclusive; KB-V1 cytotox: 23µM*

How did CCOC(=O)c1ccc(NC(=O)c2ccccc2[N+](=O)[O-])cc1 do in these assays?
ATXN2 expr inh: 48%; S2 tox: inactive; KB-3-1 tox: inactive; HT1080-NT tox: -1%; HT1080 IDH1KD tx: -8%; KB-V1 cytotox: inactive

How did COC(=O)c1ccccc1NC(=O)CSc1nc(-c2ccco2)cc(C(F)(F)F)n1 do in these assays?
ATXN2 expr inh: -19%; S2 tox: inconclusive; KB-3-1 tox: inconclusive; HT1080-NT tox: inconclusive; HT1080 IDH1KD tx: 3.5µM*; KB-V1 cytotox: inconclusive

What do the screens show for `CCc1cc(=O)[nH]c(-n2[nH]c(-c3ccccc3)cc2=O)n1`?
ATXN2 expr inh: 8%; S2 tox: inactive; KB-3-1 tox: inactive; HT1080-NT tox: 15%; HT1080 IDH1KD tx: 0%; KB-V1 cytotox: inconclusive

How did CCOc1ccccc1C(=O)N[C@H](C(=O)OCc1cc([N+](=O)[O-])cc2c1OCOC2)C(C)C do in these assays?
ATXN2 expr inh: -19%; S2 tox: inconclusive; KB-3-1 tox: inactive; HT1080-NT tox: -2%; HT1080 IDH1KD tx: inconclusive; KB-V1 cytotox: 5.8µM*

How did O=C(c1cccs1)N1CCN(Cc2ccccc2)CC1 do in these assays?
ATXN2 expr inh: 5%; S2 tox: inactive; KB-3-1 tox: inactive; HT1080-NT tox: 17%; HT1080 IDH1KD tx: 5%; KB-V1 cytotox: inactive

What do the screens show for `CC(C)CC(=O)Nc1ccc2c(c1)OCO2`?
ATXN2 expr inh: 1%; S2 tox: inactive; KB-3-1 tox: inactive; HT1080-NT tox: 4%; HT1080 IDH1KD tx: 4%; KB-V1 cytotox: inactive

How did O=C(CCl)Nc1ccccc1Sc1ccccc1 do in these assays?
ATXN2 expr inh: -15%; S2 tox: inactive; KB-3-1 tox: inactive; HT1080-NT tox: -7%; HT1080 IDH1KD tx: -3%; KB-V1 cytotox: inactive

How did C[C@H](NC(=O)c1sccc1OCc1ccc(Cl)cc1)c1ccccc1 do in these assays?
ATXN2 expr inh: 22µM*

Results for CCC(=O)NC(=S)Nc1ccc(N2CCOCC2)cc1 ?
ATXN2 expr inh: 38%; S2 tox: inactive; KB-3-1 tox: inactive; HT1080-NT tox: 12%; HT1080 IDH1KD tx: 18%; KB-V1 cytotox: inactive

Results for CCn1c(C)nc2cc(C(=O)N/N=C(\C)c3ccc(OC)cc3O)ccc21 ?
ATXN2 expr inh: inconclusive; S2 tox: inactive; KB-3-1 tox: inactive; HT1080-NT tox: inconclusive; HT1080 IDH1KD tx: 15µM*; KB-V1 cytotox: inconclusive

How did CCOC(=O)CC(=O)CSc1nc(CC)c(C)cc1C#N do in these assays?
ATXN2 expr inh: -28%; S2 tox: inconclusive; KB-3-1 tox: inactive; HT1080-NT tox: 12%; HT1080 IDH1KD tx: 7%; KB-V1 cytotox: inactive

What do the screens show for `COc1ccccc1NC(=O)N(Cc1ccco1)Cc1cc2cc(C)cc(C)c2[nH]c1=O`?
ATXN2 expr inh: -38%; S2 tox: inconclusive; KB-3-1 tox: inconclusive; HT1080-NT tox: inconclusive; HT1080 IDH1KD tx: inconclusive; KB-V1 cytotox: 18µM*

Results for Cc1[nH]c(=S)[nH]c(=O)c1CCOc1ccccc1 ?
ATXN2 expr inh: -2%; S2 tox: inactive; KB-3-1 tox: inconclusive; HT1080-NT tox: -17%; HT1080 IDH1KD tx: -3%; KB-V1 cytotox: inconclusive

Results for COc1ccccc1C(=O)NCCn1cc(SCC(=O)Nc2cc(C)on2)c2ccccc21 ?
ATXN2 expr inh: -16%; S2 tox: inactive; KB-3-1 tox: inactive; HT1080-NT tox: 7%; HT1080 IDH1KD tx: -6%; KB-V1 cytotox: 8.2µM*

Results for COc1cccc(CN2C(=O)C3(SCC(=O)N3c3ccc(C(C)C)cc3)c3ccccc32)c1 (centres undefined) ?
ATXN2 expr inh: 0%; S2 tox: inactive; KB-3-1 tox: inconclusive; KB-V1 cytotox: 18µM*

How did Cc1cccc(C)c1OCC(O)CN1CCN(c2ccccn2)CC1 (centres undefined) do in these assays?
ATXN2 expr inh: -5%; S2 tox: inactive; KB-3-1 tox: inactive; HT1080-NT tox: 10%; HT1080 IDH1KD tx: 9%; KB-V1 cytotox: inactive

Results for O=C(CSc1nc2ccccc2nc1N1CCCCC1)N1CCN(c2ccccc2)CC1 ?
ATXN2 expr inh: -19%; S2 tox: inactive; KB-3-1 tox: inconclusive; HT1080-NT tox: -18%; HT1080 IDH1KD tx: -7%; KB-V1 cytotox: 21µM*

Results for CCN(C)c1ccc(/C=C/c2ccnc3ccccc23)cc1 ?
KB-3-1 tox: inactive; KB-V1 cytotox: inconclusive

Results for COc1ccc(N2CCC(CNC(=S)Nc3cc(C)ccc3C)C2)cc1 (centres undefined) ?
S2 tox: inactive; KB-3-1 tox: inactive; HT1080-NT tox: -22%; HT1080 IDH1KD tx: 3%; KB-V1 cytotox: 18µM*

What do the screens show for `Cc1csc(SCC(=O)Nc2cccc(C)c2C)n1`?
ATXN2 expr inh: -4%; S2 tox: inactive; KB-3-1 tox: inactive; HT1080-NT tox: -1%; HT1080 IDH1KD tx: 10%; KB-V1 cytotox: 16µM*

Bioassay records as filed in PubChem.
